Data: ChEMBL document CHEMBL3433997, “St. Jude Leishmania screening dataset” (2016)

molecular target: Glucose transporter (Leishmania mexicana) (UniProt O61059); assay: ST_JUDE_LEISH: Cytotoxicity at 2uM final concentration against transgenic Leishmania Mexicana promastigotes LmGT2 that are glucose transport deficient and complemented with the L. Mexicana glucose transporter 2. Activity is measured by DNA content using SYBR green in vitro; assay type: functional

SMILES | inhibition
COCCn1c(Sc2ccc(C#N)c([N+](=O)[O-])c2)nnc1-c1ccc(N(C)C)cc1 | 11.7%
Cc1ccc(CN2CCCN(Cc3cccc(NC(=O)c4cc5ccccc5s4)c3)CC2)cc1 | -2.83%
CCN(CC)CCCN1CCN(C(=O)c2cccc(-c3noc(C(F)(F)F)n3)c2)CC1 | 4%
CC(C)N(C(=O)CSc1nc2cc(Cl)ccc2c(=O)n1Cc1ccccc1)C(C)C | 0.05%
O=C(/C=C/c1ccc(Cl)c(Cl)c1)NCCCCCN1CCC(NC(=S)Nc2ccc(F)cc2F)CC1 | 14.5%
COc1ccc(CN2CCC(CNCCc3ccccc3Cl)CC2)cc1 | 12.5%
Cc1ccc(Nc2nccc(NCC(O)c3cccc(C)c3)n2)cc1 (stereo not given) | 3.22%
O=C(NCCCCN1CCC(c2ccc3c(c2OCCO)CCCC3)CC1)c1sc(-c2ccc(C(F)(F)F)cc2)nc1CO | 3.21%
CC(C)(C)c1ccc(NC(=O)c2cccc(CN3CCCN(Cc4ccsc4)CC3)c2)cc1 | 1.41%
Cc1cccc2nc(-c3cccc(-c4ccc(NC(=O)Cc5ccon5)cc4)c3)[nH]c12 | 10.8%
Cc1noc(C)c1-c1cccc(C(=O)NC2CCN(CCNC(=O)C(c3ccccc3)c3ccccc3)CC2)c1 | 1.64%
Fc1cc(Cl)ccc1Nc1ccnc2cc(-c3ccc(CN4CCOCC4)o3)ccc12 | 43.6%
N#Cc1cccc(NC(=O)Nc2cccc(-c3cccc(-c4nc5ccccc5[nH]4)c3)c2)c1 | 3.75%
CCn1c(-c2nonc2N)nc2c(-c3cccc(Cl)c3)ncc(OCCCNCc3cnc(C)nc3N)c21 | 2.98%
Cc1n[nH]c(C)c1C1CCN(CC2CCC(NC(=O)/C=C/c3ccc(Cl)c(Cl)c3)CC2)CC1 (stereo not given) | 5.93%
O=S(=O)(NCCN1CCCC1)c1cccc(-c2ccccc2CNC2Cc3ccccc3C2)c1 | 10.6%
O=C(/C=C/c1ccc(Cl)c(Cl)c1)N1CCC(CN2CCC(c3c[nH]c4ncccc34)CC2)CC1 | 2.38%
CCCC(=O)NC(c1ccc(C)cc1)c1ccc2cccnc2c1O (stereo not given) | -1.36%
COC(=O)c1cccc(NC(=O)NC2CCN(c3ccnc(Nc4cc(OC)c(OC)c(OC)c4)n3)C2)c1 (stereo not given) | 8.79%
Cc1ccc(Oc2c(-c3ccccc3CN3CCCC3CN(C)C)cnn(C)c2=O)cn1 (stereo not given) | 5.57%

SMILES | inhibition
CCn1c(-c2nonc2N)nc2c(-c3cccc(NC(=O)Nc4ccc(C#N)cc4)c3)ncc(OCCCN)c21 | 2.67%
c1ccc2c(c1)CN(Cc1cc3ccccc3[nH]1)CC1(CCN(Cc3c[nH]c4cnccc34)CC1)O2 | -0.44%
CCCCCN1CCCC(CNS(=O)(=O)c2ccc(C(=O)Nc3ccc(C(F)(F)F)cc3)cc2)C1 (stereo not given) | -0.42%
O=C(NCCc1ccc(O)cc1)n1c2ccccc2c2ccccc21 | 1.38%
CCc1cccc(-n2c(=O)c3cccnc3n2CC(=O)NC2CCCC2)c1 | 4.05%
O=C(/C=C/c1ccc(Cl)c(Cl)c1)NC1CCN(Cc2ccc(O)cc2)C1 (stereo not given) | -0.76%
CC(C)CNc1c2c(nc3cnn(-c4c5c(nc6cn[nH]c46)CCCC5)c13)CCCC2 | -2.14%
O=S(=O)(NCCN1CCCC1)c1cccc(-c2ccc(CNCc3ccc(F)cc3)cc2)c1 | 4.19%
N#Cc1cccc(NC(=O)c2ccc(S(=O)(=O)NCC3CCCN3CC3CCCCC3)cc2)c1 (stereo not given) | 1.88%
COc1cc(Nc2nccc(N3CCC(NC(=O)Nc4cccc(C(C)=O)c4)C3)n2)cc(OC)c1OC (stereo not given) | 3.92%
O=C(NC1CCN(Cc2ccc(Cl)cc2)CC1)c1cn(-c2ccccc2)nc1-c1cccnc1 | 1.49%
Oc1ccc(CCNc2nc(NCc3ccccc3-c3ccccc3)nc(N3CCCNCC3)n2)cc1 | 0.48%
COc1ccc2ccc(F)c(CC(=O)N3CCOC(CNCc4cccc(-c5ccc(F)cc5)n4)C3)c2n1 (stereo not given) | -0.12%
c1ccc2c(NCCCCCCNc3ccnc4ccccc34)ccnc2c1 | -2.32%
CCCC(C)C(=O)N1CCOC(COCc2cccc(C(F)(F)F)c2)(c2ccc(Cl)cc2)C1 (stereo not given) | -1.52%
O=C(/C=C/c1ccc(Cl)cc1)NCCCCCN1CCC(C(=O)Nc2cccc(Cl)c2)CC1 | 0.58%
O=C(Nc1cc(C(F)(F)F)cc(C(F)(F)F)c1)c1cccc([N+](=O)[O-])c1 | 2.84%
CCOc1cc(CC)ccc1C1CCN(CCN2CCC(CNC(=O)c3ccc(-c4ccc(C#N)cc4)cc3)CC2)CC1 | 13.1%
CN(Cc1cccc(O)c1)C1CCN(c2cc(NC(=O)c3ccc(F)cc3)ccn2)C1 (stereo not given) | 3.61%
CC[C@H](NC(=O)c1c(CN2CCC(N3CCCCC3)CC2)c(-c2ccccc2)nc2cc(O)ccc12)c1ccccc1 | 1.08%
